According to PubChem BioAssay AID463173 (ICCB-Longwood Screening Facility, Harvard Medical School, 2010):
The whole screen tested about 52,000 compounds, of which about 4,300 (8.3%) were called active. No stated cut-off is given here; in the data, active means survival mostly below about 52% (no sharp cut-off); inactive means mostly above about 56%. The entries come from a sample that favours actives as a whole.

These molecules were tested on DeltatarO mutant (assay: S. aureus survival, RN4220 and DeltatarO strains – OD600, teichoic acid synthesis inhibitors, primary screen (AID 463173)). Conditions: S. aureus RN4220 wild type/DeltatarO growth, OD600, 18 h, hits give low values, screened at 18.75 µg/mL (by protocol).

Row | SMILES | survival
1 | Cc1ccc2nc(N(Cc3cccnc3)C(=O)c3ccc4c(c3)OCCO4)sc2c1 | 70% (inactive)
2 | COc1ccc(CCNC(=O)CCCn2c(=O)c3ccccc3n(CC(=O)Nc3cc(Cl)ccc3C)c2=O)cc1OC | 69% (inactive)
3 | CCOC(=O)c1ccccc1NC(=O)Cc1c(C(=O)O)c(C)cn1C | 17% (active)
4 | CCCC(=O)N1CC(=O)Nc2ccc(Cl)cc2C1c1ccc(F)cc1 (centres undefined) | 50% (inactive)
5 | COc1cc(C(CC(=O)Nc2cc(C)ccn2)N2Cc3ccccc3C2=O)cc(OC)c1OC (centres undefined) | 76% (inactive)
6 | Cc1ccc(-n2ncc3c(NC4CCCCCC4)ncnc32)cc1Cl | 66% (inactive)
7 | CCOc1ccccc1NC(=O)c1ccc(F)c(S(=O)(=O)N2CCN(c3ccc(F)cc3)CC2)c1 | 76% (inactive)
8 | COc1ccc(-c2cn3c(n2)sc2cc(C(=O)NC4CCCCCC4)ccc23)cc1 | 73% (inactive)
9 | Cc1ccc(NC(=O)c2sc3nc(-c4ccncc4)ccc3c2N)cc1 | 131% (inactive)
10 | CCCSc1nnc2c(n1)OC(c1cccs1)Nc1ccc(Br)cc1-2 (centres undefined) | 30% (active)
11 | CCSc1ncc(Cl)c(C(=O)N2CCN(c3ccccc3OC)CC2)n1 | 76% (inactive)
12 | Cc1cccc(CCNC(=O)c2cc3c(s2)-c2c(C)cccc2OC3)c1 | 83% (inactive)
13 | O=C(CN1C(=O)CSc2ccc(S(=O)(=O)N3CCCCC3)cc21)NCc1ccc(F)cc1Cl | 79% (inactive)
14 | CCc1ccc(NC(=O)CN2C(=O)c3ccccc3Sc3ccc(C(=O)N4CCCC4)cc32)cc1 | 86% (inactive)
15 | COc1ccc(NS(=O)(=O)c2ccc3nc(-c4ccccc4)[nH]c3c2)cc1 | 72% (inactive)
16 | COc1ccc2cc(C(=O)NCc3ccc4c(c3)CCN4C(=O)c3ccc(C)cc3)[nH]c2c1 | 75% (inactive)
17 | O=C(NC1CCCC1)C1CCCN(S(=O)(=O)c2ccc(-n3cnnn3)cc2)C1 (centres undefined) | 72% (inactive)
18 | CCOC(=O)Cc1ccc(NC(=O)N2CCC(CN3CCCCCC3)CC2)cc1 | 80% (inactive)
19 | CCOc1ccc(CCNC(=O)Cn2nc(C)c3c(C)n(-c4ccccc4)nc3c2=O)cc1OCC | 25% (active)
20 | Cc1ccc2oc(=O)n(CCNC(=O)Nc3ccc(C)c(F)c3)c2c1 | 108% (inactive)
21 | O=C(Cc1ccccc1)Nc1c(C(=O)N2CCN(c3ccc(F)cc3)CC2)oc2ccccc12 | 49% (inactive)
22 | CCCCNC(=O)CCn1c(=O)c2cccn2c2ccc(F)cc21 | 41% (active)
23 | Cc1ccc(C)c(-c2nc(Cn3c(=O)cc(-c4ccccc4)c4c(C)nn(C)c43)c(C)o2)c1 | 130% (inactive)

Row | SMILES | survival
24 | CCc1cccc(CC)c1N(COC)C(=O)Cn1c(CC)nc2ccccc21 | 69% (inactive)
25 | C=CCNCc1cccn1-c1ccccc1 | 76% (inactive)
26 | CCn1c(C)c(C)c2cc(C(=O)NCc3ccc(F)cc3)ccc21 | 90% (inactive)
27 | CN(Cc1ccccc1)c1ccc(-c2nc(-c3ccccc3)no2)cc1[N+](=O)[O-] | 69% (inactive)
28 | O=C(Nc1cccc(F)c1)/C(=C\c1cccs1)NC(=O)c1cccs1 | 79% (inactive)
29 | CCCN1C(C(=O)c2ccccc2)=C(OC(=O)C(C)(C)C)c2ccccc2S1(=O)=O | 53% (inactive)
30 | Cc1cccc(N2CCN(S(=O)(=O)c3nnc(NC(=O)c4ccc(Cl)cc4)s3)CC2)c1 | 54% (inactive)
31 | COc1ccccc1CN1C(=O)CN(C2CCCCCC2)C(=O)C1c1ccc(C)cc1 (centres undefined) | 88% (inactive)
32 | CCOC(=O)c1ccc(NC(=O)C2CC(=O)NC(=Nc3ccc(C)c(C)c3)S2)cc1 (centres undefined) | 47% (active)
33 | CC(=O)c1cc(-c2ccc(F)cc2)n(CC(=O)NCc2ccc(C)cc2)c1C | 99% (inactive)
34 | COc1ccc(-c2noc(-c3ccc(N4CCCCC4C)c([N+](=O)[O-])c3)n2)cc1OC (centres undefined) | 104% (inactive)
35 | Cn1c(-c2ccccc2)cnc1SCc1ccccc1 | 108% (inactive)
36 | Cc1c(CCNC(=O)c2ccc(Br)o2)sc2nc(-c3ccc(Cl)cc3)nn12 | 75% (inactive)
37 | Cc1cc(=O)oc2cc(OCC(=O)NCc3ccco3)ccc12 | 74% (inactive)
38 | COc1cc(CNC(=O)c2ccc3nc(CCc4ccccc4)oc3c2)cc(OC)c1OC | 80% (inactive)
39 | O=C(NC1CC(=O)N(c2ccc(F)cc2)C1)c1ccc(S(=O)(=O)N2CCOCC2)cc1 (centres undefined) | 93% (inactive)
40 | Cc1ccc(CNC(=O)C2CCN(c3nc4ccc(C)cc4[nH]3)CC2)cc1 | 126% (inactive)
41 | CCOc1ccc(-c2nn(CC(=O)NC3CCCCC3)c3c2cnc2ccc(C)cc23)cc1 | 107% (inactive)
42 | COCCNC(=O)CN1C(=O)c2cccnc2Oc2ccc(Cl)cc21 | 85% (inactive)
43 | Cc1cc(C)c(NC(=O)CCN2C(=O)c3ccccc3Sc3ncccc32)c(C)c1 | 106% (inactive)
44 | COc1ccc(CNC(=O)c2cc3c(=O)n4cccc(C)c4nc3s2)cc1 | 68% (inactive)
45 | COc1ccc(CNC(=O)C2CCN(S(=O)(=O)c3ccc4nc5c(c(C(=O)O)c4c3)CCCC5)CC2)cc1 | 99% (inactive)
46 | COc1ccc(-c2noc(CC(=O)Nc3ccc(Br)cc3C)n2)cc1 | 59% (inactive)

Row | SMILES | survival
47 | COc1ccccc1-c1cc2nc(C)c(CCC(=O)NCCc3ccc(SC)cc3)c(C)n2n1 | 81% (inactive)
48 | COC(=O)Cn1c(C(O)c2ccccc2)nc2ccccc21 (centres undefined) | 71% (inactive)
49 | CCC(=O)N1CCc2cc(Br)cc(S(=O)(=O)NCc3cccc(OC)c3)c21 | 58% (inactive)
50 | O=C1COc2cc(S(=O)(=O)CCC(=O)N3CCN(c4cccc(Cl)c4)CC3)c(Cl)cc2N1 | 66% (inactive)
51 | CCN(C(=O)c1cc2c(s1)-c1c(C)cccc1OC2)c1cc(C)ccc1C | -1% (active)
52 | CCN1CCN(C(=O)c2ccc3c(c2)N(Cc2ccccc2)C(=O)c2ccccc2S3=O)CC1 (centres undefined) | 104% (inactive)
53 | COc1ccc(-c2noc(-c3ccc(N4CCN(C)CC4)c([N+](=O)[O-])c3)n2)cc1 | 42% (active)
54 | CCOc1ccc(N(c2nc(-c3ccc(OC)c(OC)c3)no2)c2nc(-c3ccc(OC)c(OC)c3)no2)cc1 | 73% (inactive)
55 | CCCCCn1c(NCc2ccccc2OC)nc2ccccc21 | -1% (active)
56 | Cc1cc(NC(=O)CSc2nc(-c3ccccc3C)nc3c2c(=O)n(C)c(=O)n3C)no1 | 67% (inactive)
57 | COc1ccc(CN(Cc2ccco2)C(=O)c2cc3ccccc3oc2=O)c(OC)c1 | 40% (active)
58 | CCCCC1CCC(C(=O)N2CC(=O)Nc3ccc(Cl)cc3C2c2ccc(F)cc2)CC1 (centres undefined) | 40% (active)
59 | CCC(=O)Nc1ccc2nc3c(=O)n(C)c(=O)n(C)c3nc2c1 | 66% (inactive)
60 | CCOC(=O)c1ccccc1NC(=O)c1sc2nc3n(c(=O)c2c1C)CCCCC3 | 37% (active)
61 | Brc1ccc(NCc2ccco2)cc1 | 96% (inactive)
62 | O=C(NCC(c1cccnc1)N1CCN(Cc2ccccc2)CC1)C(=O)Nc1cccc(Cl)c1 (centres undefined) | 77% (inactive)
63 | COc1ccc(OCC(=O)Nc2ccc(O)c(-c3nc4ccccc4s3)c2)cc1 | 43% (active)
64 | CCCCNC(=O)CSc1nc2cc3c(cc2c(=O)n1CCCCCC(=O)NCc1ccc(OC)cc1)OCO3 | 79% (inactive)
65 | CCc1ccc(NC(=O)CCn2c(=O)c3cccn3c3ccccc32)cc1 | 48% (inactive)
66 | Cc1cc(C)c(NC(=O)C(C)n2nc(C)c3sc4ccccc4c3c2=O)c(C)c1 (centres undefined) | 60% (inactive)
67 | COc1ccc(CNS(=O)(=O)c2ccc3c(c2)C(C)(C)C(=O)N3C)cc1OC | 76% (inactive)
68 | Cc1c(C)n(Cc2ccccc2)c2ccc(C(=O)NCCc3ccccc3Cl)cc12 | 84% (inactive)
69 | O=C(NC1CCCCC1)N1CCN(Cc2ccccc2)CC1 | 69% (inactive)

Row | SMILES | survival
70 | CN1CCc2c(sc(N)c2C(=O)O)C1 | 80% (inactive)
71 | COc1ccc(Cl)cc1NC(=O)CSc1cc(C)[nH]c(=O)n1 | 80% (inactive)
72 | COc1ccc(-c2cn3nc(N4CCC(C(=O)Nc5cccc(OC)c5)CC4)sc3n2)cc1 | 94% (inactive)
73 | CCOc1ccc(NC(=O)C(=O)NCCc2sc(-c3ccc(C)cc3)nc2C)cc1 | 79% (inactive)
74 | CCCCN1C(=O)c2[nH]nc(-c3ccccc3O)c2C1c1ccc(OCc2ccccc2)cc1 (centres undefined) | 43% (active)
75 | Cc1ccc(-c2nc(N3CCCC(C)C3)c3ccccc3n2)cc1 (centres undefined) | -2% (active)
76 | CN1C(C(=O)Nc2ccc(F)cc2F)=CC(c2cccs2)=NS1(=O)=O | 99% (inactive)
77 | O=c1oc2ccccc2c(N2CCN(c3ccc(F)cc3)CC2)c1CN1CCCC1 | 100% (inactive)
78 | O=C(NCCCc1nc2ccccc2n1Cc1ccccc1F)c1ccco1 | 63% (inactive)
79 | CC(C)Nc1nc(NC(N)=O)nc(NC(C)C)n1 | 104% (inactive)
80 | CCCn1c2ccccc2c2cnn(CC(=O)NCCCN(Cc3ccccc3)C(C)C)c(=O)c21 | 88% (inactive)
81 | O=S1(=O)C=C(Sc2nc3ccccc3s2)c2ccccc21 | 4% (active)
82 | O=C(CC1(O)C(=O)N(CCc2ccccc2)c2ccc(Br)cc21)c1ccccc1 (centres undefined) | 25% (active)
83 | COc1ccc(CCNC(=O)c2cc3c(-c4ccccc4F)nn(C)c3s2)c(OC)c1 | 85% (inactive)
84 | Cc1cc(C)c(C#N)c(SCC(=O)Nc2sc3c(c2C#N)CCC(C(C)(C)C)C3)n1 (centres undefined) | 75% (inactive)
85 | O=C(Nc1ccc(Br)cc1)c1ccc(F)c(S(=O)(=O)NC2CCCCCC2)c1 | 84% (inactive)
86 | O=C(CSc1c2c(nc3ccc(Cl)cc13)CCCC2)N1CCN(c2ccc(Cl)cc2)CC1 | 31% (active)
87 | Cc1ccc(S(=O)Cc2ccc(C(=O)NCc3ccc(OC(C)C)cc3)o2)cc1 (centres undefined) | 51% (inactive)
88 | CN(CCCNC(=O)c1cc2c(Cl)nc3ccccc3c2s1)Cc1ccccc1 | 55% (inactive)
89 | CC1CCN(C(=O)c2cccc(Cl)c2)CC1 | 93% (inactive)
